Test results: PubChem BioAssay (Tox21)
“And” between values parts separate entries of the source, which are not always exact repeats. Identical values can stand only once. Records with an inconclusive call do not appear. A call without a number means that no potency is given here. A number with no mark means an inactive call. The source made the active and inactive calls. Calls come from the whole dose curve; as a rule, active = well fitted curve in the direction sought with a large enough effect in the repeat runs; inconclusive = weak or mixed curves; inactive = no such curve, though single readings can be large; an effect the other way counts as inactive or inconclusive.

experiment: qHTS assay to identify small molecule agonists of the RXR signaling pathway - cell viability counter screen (AID 1159529); conditions: RXR-alpha-bla HEK293T viability, CellTiter-Glo, 16 h; series mostly up to 76.8 µM; note: nearly all actives have a fitted effect of over 50% in size;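 for activity change, negative = cytotoxicity: HEK 293T cells carrying an RXR-alpha UAS beta-lactamase reporter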
Summary of the method: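 In this parallel viability measure, GeneBLAzer RXR-alpha HEK 293T cells (2% charcoal-stripped FBS) were given a 5 hr preincubation, treated with compounds 16 hr at 37 C, and read by CellTiter-Glo luminescence.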
Potency is the fitted concentration of half-maximal effect.

Row | Structure (SMILES) | Potency | activity change, negative = cytotoxicity
1 | C=CC(=O)OCC(CO)(COC(=O)C=C)COC(=O)C=C | 13.9 µM (active) and 12.3 µM (active) | –
2 | CSc1ccc2c(c1)C(N1CCN(C)CC1)Cc1ccccc1S2 (stereo not given) | 23.9 µM (active) | –
3 | Cc1nc(-c2ccc3c(c2)CCN(CCC2CCC(NC(=O)/C=C/c4ccc(F)cc4)CC2)CC3)no1 (stereo not given) | inactive | –
4 | CNC(=O)c1ccccc1 | inactive | –
5 | Oc1ccc2c(c1)-c1ccccc1C2 | inactive | –
6 | CCc1cc(Cc2cc(CC)c(N)c(CC)c2)cc(CC)c1N | 38.9 µM (active) | –
7 | CCC(CN)=C(c1ccccc1)c1ccccc1 | inactive | –
8 | CCCCN1C(=O)[C@@H]([C@H](O)C2CCCCC2)NC(=O)C12CCN(Cc1ccc(Oc3ccc(C(=O)O)cc3)cc1)CC2 | inactive | –
9 | O=C(Oc1ccccc1)c1ccccc1C(=O)Oc1ccccc1 | inactive | –
10 | COC(=O)C1=C(C)NC(C)=C(C(=O)OCCc2ccc(N3CCN(C(c4ccccc4)c4ccccc4)CC3)cc2)C1c1cccc([N+](=O)[O-])c1 (stereo not given) | inactive | –
11 | C[C@]12CCC(=O)C=C1CC[C@@H]1[C@@H]2[C@@H](O)C[C@@]2(C)[C@H]1CC[C@]2(O)C(=O)COC(=O)CCC(=O)O | inactive | –
12 | NC(=O)CC[C@@H]1NC(=O)[C@H](Cc2ccccc2)NC(=O)[C@H](Cc2ccc(O)cc2)NC(=O)CCSSC[C@@H](C(=O)N2CCC[C@H]2C(=O)N[C@@H](CCCN=C(N)N)C(=O)NCC(N)=O)NC(=O)[C@H](CC(N)=O)NC1=O | inactive | –
13 | COc1cccc(N)c1 | inactive | –
14 | O=c1cccccc1O | inactive | –
15 | CC(C)(C)C(=O)OCOC(=O)[C@@H]1N2C(=O)[C@@H](NC(=O)[C@H](N)c3ccccc3)[C@H]2SC1(C)C | inactive | –
16 | CCOC(=O)c1nc(C(Cl)(Cl)Cl)n(-c2ccc(Cl)cc2Cl)n1 | 49 µM (active) | –
17 | CC(NN)c1ccccc1 (stereo not given) | – | -0.339% [at 15.8 µM]
18 | CCCC(=O)OC[C@@H](OC(=O)CCC)[C@@H](OC(=O)CCC)[C@H](Cn1c2nc(=O)[nH]c(=O)c-2nc2cc(C)c(C)cc21)OC(=O)CCC | inactive | –

Row | Structure (SMILES) | Potency | activity change, negative = cytotoxicity
19 | Nc1ccc(N)c2ccccc12 | 21.8 µM (active) | –
20 | CC1(C)CCC(C)(C)c2cc(C(=O)Nc3ccc(C(=O)O)cc3)ccc21 | inactive | –
21 | Nc1cc(C(F)(F)F)ccc1S | 8.49 µM (active) | –
22 | O=C(Oc1cccc2cccnc12)c1ccccc1 | 8.49 µM (active) | –
23 | Cc1cccc(S(=O)(=O)O)c1C | inactive | –
24 | c1ccc(CSCc2ccccc2)cc1 | inactive | –
25 | COC(=O)c1cc(Cl)ccc1OC | inactive | –
26 | CC[C@@]1(O)C(=O)OCc2c1cc1n(c2=O)Cc2c-1nc1ccccc1c2/C=N/OC(C)(C)C | 0.848 µM (active) | –
27 | CCCCCCCC(=O)[O-].CCCCCCCC(=O)[O-].[Zn+2] | inactive | –
28 | O=C(c1ccc(F)cc1)C1CCN(CCn2c(=O)[nH]c3ccccc3c2=O)CC1 | inactive | –
29 | CCCC/C=C/CCCCO | inactive | –
30 | CCCCCCCC[P+](CCCCCCCC)(CCCCCCCC)CCCCCCCC | 3.87 µM (active) | –
31 | CCCCCCCCCCCC[N+](C)(C)CCCCCCCCCCCC | 15.5 µM (active) | –
32 | CC(C)C(C)(C)C(C)(C)C(C)(C)S | inactive | –
33 | C[C@@H](NCCCc1cccc(C(F)(F)F)c1)c1cccc2ccccc12 | 16.9 µM (active) | –
34 | CNc1ccc(O)cc1 | 34.6 µM (active) | –
35 | O=C(c1ccc(O)cc1O)c1ccc(O)cc1O | inactive | –
36 | CC(C)CCCCCCCCCCCCCCC(=O)O | inactive | –

experiment: qHTS assay to identify small molecule antagonists of the retinoid acid receptor (RAR) signaling pathway - cell viability counter screen (AID 1159551); conditions: C3RL4 cells viability, ATP luminescence (CellTiter-Glo), 6 h; series mostly up to 92.4 µM; note: nearly all actives have a fitted effect of over 35% in size
Summary of the method: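 Following overnight attachment, C3RL4 reporter cells received DMSO-dissolved compounds and then retinol (1 uM final). Six hours later at 37 C, ATP content was measured by CellTiter-Glo luminescence.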

Row | Structure (SMILES) | Potency
37 | C=CC(=O)OCC(CO)(COC(=O)C=C)COC(=O)C=C | 61.3 µM (active)
38 | CSc1ccc2c(c1)C(N1CCN(C)CC1)Cc1ccccc1S2 (stereo not given) | inactive
39 | Cc1nc(-c2ccc3c(c2)CCN(CCC2CCC(NC(=O)/C=C/c4ccc(F)cc4)CC2)CC3)no1 (stereo not given) | inactive
40 | CNC(=O)c1ccccc1 | inactive
41 | Oc1ccc2c(c1)-c1ccccc1C2 | inactive
42 | CCc1cc(Cc2cc(CC)c(N)c(CC)c2)cc(CC)c1N | inactive
43 | CCC(CN)=C(c1ccccc1)c1ccccc1 | inactive
44 | CCCCN1C(=O)[C@@H]([C@H](O)C2CCCCC2)NC(=O)C12CCN(Cc1ccc(Oc3ccc(C(=O)O)cc3)cc1)CC2 | inactive
45 | O=C(Oc1ccccc1)c1ccccc1C(=O)Oc1ccccc1 | inactive
46 | COC(=O)C1=C(C)NC(C)=C(C(=O)OCCc2ccc(N3CCN(C(c4ccccc4)c4ccccc4)CC3)cc2)C1c1cccc([N+](=O)[O-])c1 (stereo not given) | inactive
47 | C[C@]12CCC(=O)C=C1CC[C@@H]1[C@@H]2[C@@H](O)C[C@@]2(C)[C@H]1CC[C@]2(O)C(=O)COC(=O)CCC(=O)O | inactive
48 | NC(=O)CC[C@@H]1NC(=O)[C@H](Cc2ccccc2)NC(=O)[C@H](Cc2ccc(O)cc2)NC(=O)CCSSC[C@@H](C(=O)N2CCC[C@H]2C(=O)N[C@@H](CCCN=C(N)N)C(=O)NCC(N)=O)NC(=O)[C@H](CC(N)=O)NC1=O | inactive
49 | COc1cccc(N)c1 | inactive
50 | O=c1cccccc1O | inactive
51 | CC(C)(C)C(=O)OCOC(=O)[C@@H]1N2C(=O)[C@@H](NC(=O)[C@H](N)c3ccccc3)[C@H]2SC1(C)C | inactive
52 | CCOC(=O)c1nc(C(Cl)(Cl)Cl)n(-c2ccc(Cl)cc2Cl)n1 | inactive
53 | CCCC(=O)OC[C@@H](OC(=O)CCC)[C@@H](OC(=O)CCC)[C@H](Cn1c2nc(=O)[nH]c(=O)c-2nc2cc(C)c(C)cc21)OC(=O)CCC | inactive

Row | Structure (SMILES) | Potency
54 | Nc1ccc(N)c2ccccc12 | 68.5 µM (active)
55 | CC1(C)CCC(C)(C)c2cc(C(=O)Nc3ccc(C(=O)O)cc3)ccc21 | inactive
56 | Nc1cc(C(F)(F)F)ccc1S | inactive
57 | O=C(Oc1cccc2cccnc12)c1ccccc1 | inactive
58 | Cc1cccc(S(=O)(=O)O)c1C | inactive
59 | c1ccc(CSCc2ccccc2)cc1 | inactive
60 | COC(=O)c1cc(Cl)ccc1OC | inactive
61 | CC[C@@]1(O)C(=O)OCc2c1cc1n(c2=O)Cc2c-1nc1ccccc1c2/C=N/OC(C)(C)C | inactive
62 | CCCCCCCC(=O)[O-].CCCCCCCC(=O)[O-].[Zn+2] | inactive
63 | CCCC/C=C/CCCCO | inactive
64 | CCCCCCCC[P+](CCCCCCCC)(CCCCCCCC)CCCCCCCC | 54.2 µM (active)
65 | CCCCCCCCCCCC[N+](C)(C)CCCCCCCCCCCC | 43.3 µM (active)
66 | CC(C)C(C)(C)C(C)(C)C(C)(C)S | inactive
67 | C[C@@H](NCCCc1cccc(C(F)(F)F)c1)c1cccc2ccccc12 | 33.5 µM (active)
68 | CNc1ccc(O)cc1 | 27.3 µM (active)
69 | O=C(c1ccc(O)cc1O)c1ccc(O)cc1O | inactive
70 | CC(C)CCCCCCCCCCCCCCC(=O)O | inactive
